Screens as filed in PubChem.
hcDAF12 agonist: activates DAF-12 receptor from parasite H. contortus; HEK293 hcDAF-12 lit1-tk-luc reporter, luminescence; 0% DMSO, 100% Δ7-dafachronic acid; activation, % at 6.8 µM; 1.4% of 370,000 active;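 active = activation above the mean of all tested compounds plus 3 SD, cut at about 5.5% in these data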
DAX1 inh-1: blocks DAX1 repression of SF-1 activated StAR promoter; HEK293T StAR-luciferase reporter, SF-1/DAX-1 repression relief; 1.1% of 370,000 active; inhibition, % at 6.8 µM; AID 652010;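 active = inhibition above the mean over all tested compounds plus 3 SD, cut at about 3.6% in these data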;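 note: higher inhibition means more luminescence from relief of DAX-1 repression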
AHR activator: human AHR activation; P35869; AHR-responsive luciferase reporter cells, luminescence; activation, % at 5 µM; 2.5% of 320,000 active; AID 2796; in the data active = activation above about 47%
Target sequence (P35869 whole entry, looked up): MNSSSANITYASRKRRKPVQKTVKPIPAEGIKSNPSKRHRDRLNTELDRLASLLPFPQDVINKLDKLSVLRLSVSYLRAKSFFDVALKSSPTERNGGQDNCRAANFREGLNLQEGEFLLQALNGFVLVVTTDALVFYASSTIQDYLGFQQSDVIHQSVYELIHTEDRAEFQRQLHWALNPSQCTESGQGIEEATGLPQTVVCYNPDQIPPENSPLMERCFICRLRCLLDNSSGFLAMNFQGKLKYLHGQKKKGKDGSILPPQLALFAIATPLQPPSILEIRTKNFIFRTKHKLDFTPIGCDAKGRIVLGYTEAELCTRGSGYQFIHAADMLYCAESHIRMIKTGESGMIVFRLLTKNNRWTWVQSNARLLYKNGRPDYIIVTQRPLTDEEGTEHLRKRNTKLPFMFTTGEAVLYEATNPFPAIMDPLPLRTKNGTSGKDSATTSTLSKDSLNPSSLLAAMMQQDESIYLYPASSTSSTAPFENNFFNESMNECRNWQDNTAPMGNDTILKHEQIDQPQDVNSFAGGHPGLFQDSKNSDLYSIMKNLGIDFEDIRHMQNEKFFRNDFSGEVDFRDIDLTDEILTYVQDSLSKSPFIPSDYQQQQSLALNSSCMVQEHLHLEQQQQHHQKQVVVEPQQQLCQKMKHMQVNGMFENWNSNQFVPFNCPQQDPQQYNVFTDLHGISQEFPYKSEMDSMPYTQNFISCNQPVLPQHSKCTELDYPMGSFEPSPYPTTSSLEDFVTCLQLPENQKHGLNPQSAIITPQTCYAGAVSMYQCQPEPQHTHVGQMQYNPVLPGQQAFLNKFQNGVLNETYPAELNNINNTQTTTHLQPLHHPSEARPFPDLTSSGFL
DAX1 inh-2: inhibits human nuclear receptor DAX1; P51843; HEK293 Gal4-DAX1 luciferase reporter, luminescence; inhibition, % at 6.75 µM; 0.99% of 340,000 active;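 active = inhibition above the mean over all tested compounds plus 3 SD, cut at about 4.2% in these data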;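 note: inhibition shows as a rise in luminescence from relieved DAX1 repression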
hgDAF12 agonist: hgDAF-12 agonism, primary luciferase screen. HEK293 GAL4-hgDAF12 UAS-luciferase reporter, agonist luminescence; normalized to butyrate control. activation, % at 6.8 µM. 1.8% of 370,000 active;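 active = activation above a cutoff set at the mean of all screened compounds plus 3 SD, cut at about 10% in these data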
ssDAF12 agonist: activators of S. stercoralis DAF-12 nuclear receptor. HEK293 ssDAF-12/GRIP1 lit1-tk-luc reporter, luminescence; % of 3 µM dafachronic acid response. activation, % at 6.8 µM. 1% of 370,000 active. AID 652126;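 active = activation above the mean over all tested compounds plus 3 SD, cut at about 0.9% in these data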
LXR ag: LXR-beta agonism as hcDAF-12 counter-screen. shares compounds with hcDAF12 agonist. HEK293 Gal4-LXR tk-luc reporter, luminescence, 24 h; normalized: DMSO 0%, positive control 100%. activation, % at 6.8 µM. 3,400 tested, under 10 active. AID 743027;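 active = mean percent activation of the reporter above a cutoff set as the average over tested compounds plus their standard deviation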
hcDAF12 ag: confirmation of H. contortus DAF-12 agonists; shares compounds with hcDAF12 agonist; HEK293 hcDAF-12 lit1-tk-luc reporter, luminescence; % of Δ7-dafachronic acid response; activation, % at 6.8 µM; 61% of 3,400 active; AID 743032;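 active = mean activation across triplicate tests above the threshold derived from the earlier primary screen, cut at about 5.5% in these data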
Of the large screens only hits and unclear results are named; the others gave an inactive call (follow-up assays come after a bar, where shown). Compounds with a hit are over-represented: about 5.7% of the library has one in this group of screens.

COc1ccccc1-n1nnnc1SC(C)C(=O)NC1CCCC1 (stereo not given)	none
COc1cc(-c2ccc3cc(OC)c(OC)c(OC)c3c2)cc(OC)c1OC	none (no result: AHR activator)
CCn1ncc(Br)c1C(=O)Nc1cccc(F)c1	none
Cc1ccc(C(=O)/C=C/C(=O)c2ccc(C)cc2)cc1	none
COc1ccc(NC(=O)CSc2ccc3nnc(CCNC(=O)c4ccccc4)n3n2)cc1OC	none
O=S(=O)(Nc1nc2ccccc2nc1N1CCN(c2ccccc2)CC1)c1ccc(F)cc1	hcDAF12 agonist 8.3 | LXR ag inactive | hcDAF12 ag inactive
FC(F)(F)c1nc2ccccc2c2nc3ccccc3n12	hcDAF12 agonist 8.3, AHR activator 49.9 | LXR ag inactive | hcDAF12 ag inactive
COc1ccc(Cl)cc1NC(=O)NCc1cccnc1	none
CCCN(Cc1ccccc1)C(=S)Nc1cccc(C)c1C	none
Cc1cccc2cc3c(nc12)-c1ccccc1C3=O	hcDAF12 agonist 7.2 | LXR ag inactive | hcDAF12 ag inactive
COc1ccc(C(=O)OCC(=O)c2ccc3c(c2)NC(=O)CO3)cc1S(=O)(=O)N1CCOCC1	none
CCCCCCCCN1C(=O)[C@H](CC(=O)NCCCOCCCC)C[C@@]2(C(=O)OC)CCCCC=C12	none (no result: AHR activator, DAX1 inh-2)
Cc1cccc(-c2nnc(SCC(=O)N3CCOCC3)o2)c1	hcDAF12 agonist 6.8 | LXR ag inactive | hcDAF12 ag inactive
CCCCn1c(O)c(N=Nc2ccccn2)c2ccccc21	none
Cc1ccc(C2c3[nH]c4ccccc4c3C[C@H]3C(=O)N(c4ccccc4C(=O)N4CCC(C(=O)O)CC4)C(=O)N23)cc1 (stereo not given in full)	hcDAF12 agonist 9.6 | LXR ag inactive | hcDAF12 ag inactive
CC1Cn2c(nnc2-c2ccc(F)cc2)S1 (stereo not given)	hcDAF12 agonist 6.9, ssDAF12 agonist 1.0 | LXR ag inactive | hcDAF12 ag inactive
Cc1ccccc1SC1CCN(Cc2nc(C3CC3)no2)CC1	none
Clc1ccccc1-c1nc(-c2ccccc2)n[nH]1	hcDAF12 agonist 15, AHR activator 66, hgDAF12 agonist 12 | LXR ag inactive | hcDAF12 ag 6.6
COc1ccc2[nH]c(C(=O)O)c(NC(=O)c3cc(OC)c(OC)c(OC)c3)c2c1	none (no result: AHR activator)
CC(C)Sc1nc2c([nH]c3ccccc32)c(=O)n1C	hcDAF12 agonist 11.1, ssDAF12 agonist 1.0 | LXR ag inactive | hcDAF12 ag 7.1
O=C1/C(=C/Nc2ccc3c(c2)OCO3)CCc2ccccc21	hcDAF12 agonist 9.4 | LXR ag inactive | hcDAF12 ag 7.5
Cc1ccc2nc(-c3ccccn3)[nH]c2c1	hcDAF12 agonist 8.7 | LXR ag inactive | hcDAF12 ag inactive
CCS(=O)(=O)N1Cc2ccccc2CC1C(=O)N(C)Cc1ccc(OC)c(F)c1 (stereo not given)	none
Cc1nn(Cc2cccc(F)c2)c(C)c1NC(=O)c1c(Cl)cnn1C	none
CC(CC(=O)N1CCc2ccccc21)n1cccn1 (stereo not given)	hcDAF12 agonist 11 | LXR ag inactive | hcDAF12 ag 5.7
O=C(Nc1nnc(SCc2ccc(Cl)cc2)s1)c1ccco1	hcDAF12 agonist 6.9 | LXR ag inactive | hcDAF12 ag inactive
CCC1(C)N=C(c2ccc3c(c2)OCO3)CC(c2ccccc2O)N1 (stereo not given)	hcDAF12 agonist 7.9, AHR activator 73 | LXR ag inactive | hcDAF12 ag inactive
Cc1ccc(NP(=O)(c2ccc(N(C)C)cc2NC(=O)c2cccs2)N2CCOCC2)cc1 (stereo not given)	hcDAF12 agonist 8.4, AHR activator 59, ssDAF12 agonist 1.5 | LXR ag inactive | hcDAF12 ag inactive
Cc1cc(-c2ccc(Cl)cc2)c(C#N)c(N)n1	hcDAF12 agonist 6.7 | LXR ag inactive | hcDAF12 ag inactive
Cc1ccc(N2C(=O)c3ccccc3C2=O)cc1	none
COc1ccc(CCNC(=O)CC2Nc3ccccc3NC2=O)cc1 (stereo not given)	none
CC(=O)C1=C(C)NC(SCc2ccc(C#N)cc2)=C(C#N)C1c1ccco1 (stereo not given)	none
CCn1ncc(Br)c1C(=O)Nc1ccc(C(C)C)cc1	hcDAF12 agonist 7.8, AHR activator 77 | LXR ag inactive | hcDAF12 ag inactive
[N-]=[N+]=CC(=O)CNC(=O)[C@@H](Cc1ccccc1)N1C(=O)c2ccccc2C1=O	none
CC(=O)/C(N=Nc1cc(C)ccc1O)=C(\C)O	hcDAF12 agonist 9.2, AHR activator 56 | LXR ag inactive | hcDAF12 ag 6.3
Cc1ccc2[nH]c(=O)c(C(c3nnnn3C3CCCC3)N3CCCc4ccccc43)cc2c1 (stereo not given)	hcDAF12 agonist 6.7 | LXR ag inactive | hcDAF12 ag inactive
COc1ccc(-c2cc3nc(C)cc(C)n3n2)cc1	hcDAF12 agonist 9.2, DAX1 inh-2 8.0, hgDAF12 agonist 12, ssDAF12 agonist 2.7 | LXR ag inactive | hcDAF12 ag 13
COc1ccc(NC(=O)/C=C/c2ccccc2)cn1	hcDAF12 agonist 8.5, hgDAF12 agonist 11.9 | LXR ag inactive | hcDAF12 ag 6.5
CCOC(=O)[C@]12CCCCC/C=C\1N(Cc1ccc(OC)cc1)C(=O)[C@H]2CC(=O)NCc1cccs1	none (no result: AHR activator, DAX1 inh-2)
Cc1[nH]n(-c2ccccc2)c(=O)c1N=Nc1ccc(Cl)cc1	hcDAF12 agonist 8.6, AHR activator 51 | LXR ag inactive | hcDAF12 ag inactive
CC(=O)/C(N=Nc1ccc(C(=O)O)cc1[N+](=O)[O-])=C(\C)O	none
Cc1ccc(NC(=O)c2c(Cl)nc3ccccn23)cc1	hcDAF12 agonist 12, hgDAF12 agonist 13, ssDAF12 agonist 1.1 | LXR ag inactive | hcDAF12 ag 10
COCCCNc1nc2c(-c3cccc(C)c3)nnn2c2ccccc12	hcDAF12 agonist 6.9, AHR activator 49 | LXR ag inactive | hcDAF12 ag inactive
CCSc1ncc(/C=N/Nc2ccc(Cl)cc2)n1C	hcDAF12 agonist 12, AHR activator 103, ssDAF12 agonist 1.6 | LXR ag inactive | hcDAF12 ag 10.0
CN1C(=O)C(C)(C)c2cc(S(=O)(=O)N3CCCC(C(=O)NCc4ccccc4Cl)C3)ccc21 (stereo not given)	none
Cc1ccc(-c2nc(NCCN(C)C)c3ccccc3n2)cc1	hcDAF12 agonist 14 | LXR ag inactive | hcDAF12 ag 8.7
